# This is a sample that favours compounds with a hit; in the whole collection about 10% have one here.
# PNC inhibitor = blocks assembly of the perinucleolar compartment; PC3M PTB-GFP, PNC prevalence imaging, 16 h; active compounds read low; actives 3.1% (n = 140,000); activity change (PNC), negative = inhibition, % at 10 µM; AID 2417;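 active means readout at or below -70, meaning at least 70% loss of cells showing the perinucleolar compartment, a nuclear body marking cancer cells; inconclusive means readout between -30 and a set limit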
#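 PC3M cells stably expressing PTB-GFP, 750–1000 cells/well, treated 16 h at 37 °C with compound (23 nl of library stock), in duplicate. After paraformaldehyde fixation and Hoechst stain, imaged at 20x; PNC prevalence scored by image analysis.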
# Lamin A splicing = LMNA splicing modulation. HeLa LMNA splicing GFP/RFP minigene ratio, 48 h. Potency, µM (series often up to 46.1 µM), actives largely listed as inhibitors. AID 1487. actives 0.01% (n = 200,000); active means well fitted inhibition curve with a large enough effect in the signal ratio, with a control signal flat, not every such curve was filed as active; inconclusive means small, poorly fitted or top-dose-only effect, or effect the other way, or a change in a side signal; the % refers to the signal ratio
#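 S3 HeLa stable clones carrying a lamin A-EGFP splicing minigene plus DsRed2 were seeded at 600 cells/well in Opti-MEM with 2% FBS, pin-dosed and incubated 48 h at 37°C. Acumen cytometry (488 nm) gave the GFP/RFP total-intensity ratio.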
# ALOX12 inhib = blocks human 12-lipoxygenase activity; P18054; purified 12-hLO, xylenol orange hydroperoxide absorbance; Potency, µM (titrated, usually from 57.1 µM), hits mostly inhibitors; actives 0.12% (n = 150,000); AID 1452; active means well fitted inhibition curve with a large enough effect; inconclusive means small, poorly fitted or top-dose-only effect; further: nearly all actives have a fitted effect of over 55% in size
#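 Lipoxygenase turnover measured by absorbance at 573 and 405 nm after Fe-XO development. Human 12hLO 150 nM, arachidonate 40 uM, pH 7.0 Hepes buffer with detergent; 15 min compound preincubation, 30 min reaction.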
# ALDH1A1 inh = ALDH1A1 (human) enzyme inhibition. Purified ALDH1A1, NADH fluorescence, propionaldehyde substrate. Potency, µM (titrated, usually from 75.3 µM), hits mostly inhibitors. actives 7.3% (n = 220,000). AID 1030
# HPGD block = blocks human HPGD enzyme activity; P15428; purified HPGD, NADH fluorescence kinetic, PGE2 substrate; Potency, µM, hits mostly inhibitors; actives 4.3% (n = 150,000); AID 894
# Target sequence (P15428 whole entry, looked up): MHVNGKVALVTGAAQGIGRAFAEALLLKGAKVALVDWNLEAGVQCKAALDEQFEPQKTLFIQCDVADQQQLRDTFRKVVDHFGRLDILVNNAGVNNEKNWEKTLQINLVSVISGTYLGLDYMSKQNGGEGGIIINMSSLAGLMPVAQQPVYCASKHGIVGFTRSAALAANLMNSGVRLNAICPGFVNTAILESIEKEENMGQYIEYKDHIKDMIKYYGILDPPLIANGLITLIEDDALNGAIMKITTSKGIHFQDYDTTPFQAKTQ
#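 20 nM HPGD preincubated 15 min at room temperature with compound in 50 mM Tris-HCl pH 8, 0.01% Tween 20. Started with 1 mM NAD+ and 30 uM prostaglandin E2; NADH fluorescence (360/450 nm) read 5 times over 30-s intervals, last minus first.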
# Numbers stand for hits; - = inactive; ? = inconclusive; . = no result given; [ ] = another dose, or the depositor's remark. Unless noted, the call rests on the fitted dose curve; in most records, active means well fitted inhibition curve with a large enough effect (not every such curve was filed as active); inconclusive means small, poorly fitted or top-dose-only effect, or another doubt; inactive means no such curve, though single readings can be large or run the other way.
SMILES,PNC inhibitor,Lamin A splicing,ALOX12 inhib,ALDH1A1 inh,HPGD block
O=C1CSC(=S)N1N1C(=O)c2cccc([N+](=O)[O-])c2C1=O,.,-,.,7.9µM,.
CC(/C=C/c1ccco1)=N\NC(=O)c1cccnc1,-,-,-,7.9µM,-
Cc1ccc(-n2c(O)c(C=NC3CCS(=O)(=O)C3)c3ccccc3c2=O)cc1C (configuration not stated),-,?,-,?,-
CCOC(=O)N1CCN(C(=O)c2ccc(CSc3ccc(Cl)cc3)cc2)CC1,.,.,.,-,.
CC(C)(C)c1ccc(/C([O-])=C(/C(=S)NCc2ccco2)[n+]2ccccc2)cc1,-,-,-,10µM,-
O=C(CSc1ccccn1)Nc1ccc(NC(=O)CSc2ccccn2)cc1,.,-,.,-,.
CCOc1ccc(Br)cc1S(=O)(=O)Nc1cccc(S(=O)(=O)N(C)C)c1,-,-,-,20µM,-
CCOC(=O)CN1C(=O)C(O)(C2CCc3ccccc3C2=O)c2ccccc21 (configuration not stated),-,?,-,3.2µM,-
Cc1ccc(C2(C)NC(=O)N(CC(=O)NCc3cccs3)C2=O)cc1 (configuration not stated),-108,?,-,-,?
CC1(NC(=O)COc2ccccc2-c2ccccc2)CCS(=O)(=O)C1 (configuration not stated),-96,-,-,-,-
Cc1ccc(S(=O)(=O)NCC2CCC(C(=O)NCc3ccccn3)CC2)cc1 (configuration not stated),.,-,.,7.9µM,.
NC(=S)Nc1cccc2cccnc12,-,-,-,-,-
COCCCNc1nc(NCc2ccc(C)cc2)c2cnn(C)c2n1,.,-,.,.,.
Oc1c(C(c2ccccc2)N2CCOCC2)sc2nc(-c3ccco3)nn12 (configuration not stated),.,-,.,.,.
Cc1nc([N+](=O)[O-])c(N2CCN(C)CC2)n1Cc1ccccc1,-88,-,-,-,-
CC(C)C(=O)Nc1nnc(SCC(=O)NCC2CCCO2)s1 (configuration not stated),.,.,.,-,.
O=C(Nc1ccc(N2C(=O)C3C4C=CC(C4)C3C2=O)cc1)Nc1cccnc1 (configuration not stated),-,-,-,?,18µM
CC(C)NC(=O)N1CC2(CCN(C(=O)c3ccco3)CC2)C1,.,.,-,?,-
Cc1ccc(C)c(C2=NNC(=NCc3ccccc3)SC2)c1,.,-,.,18µM,.
C=CCNC(=O)c1ccc(Cl)cc1Cl,-,-,-,-,14µM
CC1CCC2C(=O)N3C(CCC(C)[C@@H]3c3cccc(N4CCOCC4)c3)C(=O)N2C1c1cccc(Br)c1 (some centres not stated),.,.,.,-[13.5 µM],.
COc1ccc(CCNC(=S)Nc2ccccc2)cc1,.,.,.,-,.
COCCNc1nc(-c2ccoc2)nc2ccccc12,.,-,.,-,.
Cc1cc2cc(C(c3nnnn3Cc3ccccc3)N3CCc4ccccc43)c(=O)[nH]c2cc1C (configuration not stated),-,?,-,?,-
COCCn1c(=S)[nH]c2cc(C(=O)NCCCN3CCOCC3)ccc2c1=O,-,-,-,15.8µM,-
SMILES,PNC inhibitor,Lamin A splicing,ALOX12 inhib,ALDH1A1 inh,HPGD block
CC(=O)c1ccc2c(c1)C1C=CCC1C(c1ccncc1)N2 (configuration not stated),-,-,-,20µM,-
CCc1ccc(C(=O)N2CCN(c3ccc(F)cc3)CC2)s1,?,-,-,-,-
Cc1cccc(Cn2c(CN3CCC(C(=O)NCCc4ccccc4)CC3)cc3ccccc32)c1,.,-,.,.,.
Cc1ccc(NC2c3ccccc3C(=O)N2CCN2CCOCC2)cc1 (configuration not stated),?,-,-,1µM,-
CSC(=NC#N)N1CCN(c2ccc([N+](=O)[O-])cc2)CC1,.,.,.,18µM,.
Cn1c(CNC(=O)c2ccccc2F)nnc1SCc1ccc(Cl)cc1,.,-,.,-,.
Cc1cc(=O)[nH]c(SCc2cccc(Br)c2)n1,-,-,-,-,14µM
CN1C(=O)SC(Nc2ccc(F)cc2)C1=O (configuration not stated),-,-,-,?,-

# Source: PubChem (National Center for Advancing Translational Sciences (NCATS))
